These results are taken from paper PMC4336329 (PLoS ONE, 2015).

In all, about 310,000 compounds went through this assay and about 14,000 (4.5%) showed an effect of 50% or more. The effect is printed as a negative number. This excerpt belongs to a sample that is enriched for strong results.
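Also: peak tail current of the secondary pulse compared with the same well before compound.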

For this test, the target named is human ether-à-go-go-related gene (hERG) potassium channel (human, UniProt Q12809). Kind of test: primary screen, population patch clamp on CHO cells stably expressing hERG; higher = less effect of the substance.
Sequence of human ether-à-go-go-related gene (hERG) potassium channel (Q12809 whole entry, looked up): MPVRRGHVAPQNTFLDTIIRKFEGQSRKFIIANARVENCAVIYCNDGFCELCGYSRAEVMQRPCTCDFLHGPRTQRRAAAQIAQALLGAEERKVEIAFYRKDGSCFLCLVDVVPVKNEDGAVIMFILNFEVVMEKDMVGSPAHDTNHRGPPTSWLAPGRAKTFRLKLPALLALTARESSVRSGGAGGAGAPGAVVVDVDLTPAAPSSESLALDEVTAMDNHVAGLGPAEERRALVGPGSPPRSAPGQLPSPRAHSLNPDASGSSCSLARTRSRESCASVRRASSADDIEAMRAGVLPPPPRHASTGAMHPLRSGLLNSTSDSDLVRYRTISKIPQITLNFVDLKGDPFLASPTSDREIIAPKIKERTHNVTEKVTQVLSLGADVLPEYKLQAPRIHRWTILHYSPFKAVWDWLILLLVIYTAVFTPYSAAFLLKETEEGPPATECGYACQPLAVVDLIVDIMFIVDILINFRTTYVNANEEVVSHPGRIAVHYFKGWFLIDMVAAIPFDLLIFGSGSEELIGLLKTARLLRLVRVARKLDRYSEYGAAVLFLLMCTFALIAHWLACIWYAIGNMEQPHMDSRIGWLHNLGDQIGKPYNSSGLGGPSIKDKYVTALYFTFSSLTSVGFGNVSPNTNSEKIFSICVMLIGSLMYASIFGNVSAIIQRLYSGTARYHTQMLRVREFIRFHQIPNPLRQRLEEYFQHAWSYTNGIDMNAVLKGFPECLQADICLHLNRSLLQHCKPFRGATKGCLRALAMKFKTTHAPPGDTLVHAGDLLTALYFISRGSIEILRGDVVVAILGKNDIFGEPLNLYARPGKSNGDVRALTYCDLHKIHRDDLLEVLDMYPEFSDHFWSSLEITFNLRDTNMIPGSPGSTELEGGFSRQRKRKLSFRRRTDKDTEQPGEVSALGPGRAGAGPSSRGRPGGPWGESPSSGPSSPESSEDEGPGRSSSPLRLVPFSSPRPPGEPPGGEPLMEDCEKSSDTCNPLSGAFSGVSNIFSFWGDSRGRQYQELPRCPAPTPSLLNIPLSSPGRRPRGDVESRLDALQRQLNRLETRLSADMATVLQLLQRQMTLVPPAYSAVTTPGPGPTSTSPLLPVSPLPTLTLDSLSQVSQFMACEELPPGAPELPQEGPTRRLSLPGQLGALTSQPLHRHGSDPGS
On to `O=C(NC1CCC(O)CC1)c1ccc(-c2ccc(Cl)cc2)o1` (stereo not drawn), for which the “hERG current change (%, negative = inhibition) at 10uM” value is reported as -21.8%. As for `Clc1nc(NCc2ccco2)nc(N2CCCCC2)n1`, the “hERG current change (%, negative = inhibition) at 10uM” value is given as 33.5%. Then `CCCCCCC[n+]1ccc(-c2cc[n+](CCCCCCC)cc2)cc1.[I-]`, with 9.12%; and `c1nc(NCC2(N3CCOCC3)CCCCC2)c2ccsc2n1`, with -73.3%. Then `O=C(NCc1ccncc1)c1cccc(F)c1`, with 0.361%; and `CCOC(=O)c1nn(-c2ccc(Cl)cc2)c(C)cc1=O`, with -0.00902%; and `CCn1c(=O)c2c3c(sc2n2cnnc12)CCC3`, with 20%. In the case of `COCCn1c(C)cc(C2=NNC(=Nc3ccc(OC)cc3)SC2)c1C` it was 1.3%.

With `Cc1cccn2c(=O)c3cc(C#N)c(=NC(=O)c4ccco4)n(Cc4ccco4)c3nc12`, the “hERG current change (%, negative = inhibition) at 10uM” value is listed as -55.4%. Then `N#Cc1c(-c2ccccc2)nc(-c2ccccc2)[nH]c1=O`, with 13.4%. Then `C/C(=N\NC(=O)c1ccn(C)n1)c1ccc(NC(=O)c2cccc(F)c2)cc1`, with 8.11%; and `O=C(CCC(=O)c1ccc(F)cc1)OCc1nnc(-c2ccc([N+](=O)[O-])cc2)o1`, with -47%. As to `Cl.N=c1sccn1CC(=O)NC(c1ccccc1)c1ccccc1`, the “hERG current change (%, negative = inhibition) at 10uM” value is -63.3%. In the case of `FC(F)(F)c1nnc2ccc(NCc3ccccc3)nn12`, the “hERG current change (%, negative = inhibition) at 10uM” value was 8.9%. Regarding `COCCn1c(SCC(=O)Nc2cccc(C)n2)nnc1-c1ccco1`, the “hERG current change (%, negative = inhibition) at 10uM” value amounted to -11.5%. In the case of `CN(C)C(=O)CCC(=O)N1CCCC(C(=O)c2ccc3c4c(cccc24)CC3)C1` (stereo not drawn) it was -20.2%; in that of `CCOc1ccc(NS(=O)(=O)c2ccc(C(=O)NCCCN3CCCC3=O)cc2)cc1`, 7.23%; in that of `CCc1ccc(NC(=O)N(Cc2cccnc2)Cc2ccco2)cc1`, -53.1%. With `O=C1CC2(CCN(C(=O)C3CC(=O)N(c4ccccc4)C3)CC2)Oc2ccccc21` (stereo not drawn), the “hERG current change (%, negative = inhibition) at 10uM” value is -77.4%. In the case of `CCOc1ccccc1CN1CCCC(CNS(=O)(=O)c2ccc(OC)cc2)C1` (stereo not drawn), the “hERG current change (%, negative = inhibition) at 10uM” value was -63.7%. In the case of `CC(C)[C@@H](C(=O)NC1CC1)N1C(=O)N2CCc3c([nH]c4ccccc34)[C@@]2(C)C1=O` it was -6.45%; in that of `NC(=O)c1ccc(NC(=O)COc2ccc(-n3cnnn3)cc2)cc1`, -4.26%; in that of `Cc1cccc(N2CCN(C(=O)C3CCCCC3)CC2)c1C`, -24.8%.

In the case of `O=C(OCC(=O)N1CCN(C(=O)c2ccco2)CC1)c1ccc(Cl)c(Cl)c1`, the “hERG current change (%, negative = inhibition) at 10uM” value is recorded as -62.9%. In the case of `Cc1cccc(NC(=O)CSc2nc(=O)n(CCN3CCOCC3)c3c2CCCC3)c1C` it was -23.6%; in that of `O=C(Nn1c(-c2ccccc2)nc2ccccc2c1=O)c1ccco1`, 3.87%. Then `Cc1oc(-c2ccccc2Cl)nc1CN1CCCN(C(=O)c2ccco2)CC1`, with -65.4%; and `O=C(Nc1cccc(Cl)c1)N1CCOCC1`, with 20%; and `CC(C)N(C(=O)N1CCC(c2nc(-c3ccncc3)no2)CC1)C(C)C`, with -15.3%. In the case of `CCc1ccc(S(=O)(=O)N/N=C\c2ccc3c(c2)OCO3)cc1` it was 9.85%; in that of `COc1ccc(C(=O)C2CCCN(C(=O)c3cccs3)C2)cc1F` (stereo not drawn), -8.95%. With `CCOC(=O)c1c(C)n(C)c2ccc(OCC(O)CNC(CC)CO)cc12` (stereo not drawn), the “hERG current change (%, negative = inhibition) at 10uM” value is -7.11%. Then `Cc1cccc(C)c1OP(N)(=O)Oc1c(C)cccc1C`, with 11%. Then `COc1ccc(C/C(N)=N/OC(=O)C(c2ccccc2)c2ccccc2)cc1OC`, with -14.5%; and `COc1cc(/C=C2\SC(N3CCC(C)CC3)=NC2=O)ccc1O`, with -5.99%; and `Cn1c(SCC(=O)OC2CCCCC2)nnc1-c1ccco1`, with 0.11%. Then `CCOC(=O)c1ccc(NC(=S)N2CCN(CCN=CC3=C(O)CC(c4ccccc4)CC3=O)CC2)cc1` (stereo not drawn), with -19.9%.

`Cc1ccc2nc(C)c3c(c2c1)N(c1ccc(F)cc1)CC3`: the “hERG current change (%, negative = inhibition) at 10uM” value is -92.2%.

Turning to `Cc1ccccc1Nc1nc(N)nc(CN2CCN(C(=O)c3ccccc3)CC2)n1`, the “hERG current change (%, negative = inhibition) at 10uM” value stood at -37.9%.

Turning to `CCCCCCCSc1cc(OC)c(CCN(C)C)cc1OC.O=C(O)/C=C\C(=O)O`, the “hERG current change (%, negative = inhibition) at 10uM” value is -64.3%. Then `CC(=O)c1ccc(NC(=O)C(=O)c2cn(CC(=O)N3CCCCC3)c3ccccc23)cc1`, with 6.65%; and `COc1ccc(OCC(=O)Nc2ccc3c(c2)nc(CCN2CCC(C)CC2)n3C)cc1`, with -75.4%.
